Source: PubChem
Only some compounds are listed: those with a hit (about 3.7% of all), similar ones and a draw of the others.
GALK inhibitor – inhibits human galactokinase; P51570; recombinant GALK, Kinase-Glo ATP luminescence, 1 h; Potency, µM (top dose mostly 57.5 µM), for the others: top-dose activity, negative = inhibition, hits mostly inhibitors; 44,000 tested, under 10 active; AID 1347072;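 note: plate controls were full GALK reaction for no effect and reaction lacking GALK for full effect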
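Human GALK (5 nM) was incubated with 35 uM ATP and 100 uM galactose in 20 mM HEPES pH 8.0 with MgCl2, NaCl, DTT and BSA for 1 h at room temperature. Remaining ATP was measured by Kinase-Glo Plus luminescence.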
DRV1 agonist – GPR32 (DRV1) agonism, beta-arrestin recruitment; O75388; CHO-K1 GPR32 beta-arrestin PathHunter luminescence, 90 min; zero percent set by DMSO-only wells; activation, % at 76.9 µM; hit rate 2.5% among 48,000;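 active = activation of at least 60% and not above a set upper limit, about 1 call in 100 departs from these limits; inconclusive = activation of 40% to 60%, or above that upper limit; inactive = activation under 40%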; note: 0% is about no effect
Target sequence (O75388 whole entry, looked up): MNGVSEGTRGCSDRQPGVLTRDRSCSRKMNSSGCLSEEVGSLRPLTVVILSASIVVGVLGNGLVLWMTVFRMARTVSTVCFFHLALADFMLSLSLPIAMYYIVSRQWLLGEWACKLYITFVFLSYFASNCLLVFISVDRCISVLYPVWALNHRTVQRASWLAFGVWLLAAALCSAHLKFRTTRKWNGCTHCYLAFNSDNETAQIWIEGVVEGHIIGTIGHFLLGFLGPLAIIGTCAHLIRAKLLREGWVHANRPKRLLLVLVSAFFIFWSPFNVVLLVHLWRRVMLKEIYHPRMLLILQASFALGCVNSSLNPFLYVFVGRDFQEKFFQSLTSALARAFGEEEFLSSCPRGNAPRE
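Agonism was scored as beta-arrestin recruitment to ProLink-fused GPR32 in stably transfected CHO-K1 cells, giving a chemiluminescent beta-Gal signal; compounds were incubated 90 min at 37 °C.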
PTAP-TSG101 blk – inhibitors of HIV-1 PTAP binding to human TSG101, validation. Q99816. Fluorescence polarization, FITC-PTAP peptide/Tsg101, 20 min. Potency, µM (series often up to 115 µM), usual class: inhibitors. 44,000 tested, under 10 active; note: potency is the fitted concentration of half-maximal effect; 0% is about no effect
Target sequence (Q99816 whole entry, looked up): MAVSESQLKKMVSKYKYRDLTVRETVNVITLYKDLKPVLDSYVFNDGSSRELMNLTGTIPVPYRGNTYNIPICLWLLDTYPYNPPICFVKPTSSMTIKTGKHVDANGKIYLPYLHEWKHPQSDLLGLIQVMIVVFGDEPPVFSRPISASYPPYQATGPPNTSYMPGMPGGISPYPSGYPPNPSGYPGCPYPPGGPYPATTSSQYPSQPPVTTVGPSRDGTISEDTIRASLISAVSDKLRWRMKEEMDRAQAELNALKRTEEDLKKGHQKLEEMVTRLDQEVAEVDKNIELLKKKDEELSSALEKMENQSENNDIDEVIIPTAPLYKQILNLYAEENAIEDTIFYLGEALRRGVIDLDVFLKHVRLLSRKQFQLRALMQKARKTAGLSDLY
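Fluorescence polarization binding of Tsg101 binding domain (10 uM final) to FITC-labeled PTAP-motif peptide (50 nM final) in HEPES pH 7.5/NaCl/Tween 20/EDTA/TCEP buffer; 20 min at r.t. Actives by curve class, <25 µM, efficacy <60% inhibition.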
HTT promoter inh – inhibitors of huntingtin promoter activity; HEK293 HTT promoter firefly luciferase reporter, 24 h; Potency, µM (titrated, usually from 57.5 µM), for the others: at the top dose activity change, negative = inhibition, hits mostly inhibitors; hit rate 0.93% among 48,000; note: potency is the fitted concentration of half-maximal effect; nearly all actives have a fitted effect of over 50% in size
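HEK293 Fluc reporter, 2,500 cells/well, 24 h pre-culture; cpds up to 57.5 uM final, 24 h 37 degrees C; Dual-Glo, 10 min RT; normalized vehicle = 0%, zero RLU = -100%.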
B2AR arrestin ag – ADRB2 beta-arrestin recruitment | Potency, µM (titrated, usually from 46.1 µM), actives largely listed as activators | 44,000 tested, under 10 active | AID 1347077 | HTLA Tango cells, beta-arrestin recruitment, luciferase luminescence, 18 h | P07550;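 note: potency is the fitted concentration of half-maximal effect; 0% = DMSO and full agonism = EC100 isoproterenol or metaproterenol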
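Tango cell line, 1% FBS DMEM; cpd titration up to 46 microM; 18 hr, 37 degrees C, 5% CO2. Luciferin/ATP substrate mix added, 15 min RT, luminescence. %Activity, CRC fitting, curve-class categorization.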
HTT-AS promoter – activators of huntingtin-antisense promoter activity | HEK293 HTT-AS promoter firefly luciferase reporter, 24 h; response scale: percent change from vehicle, -100% = no light | Potency, µM (top dose mostly 57.5 µM), for inactives: at the top dose activity change, positive = activation, most hits filed as activators | hit rate 0.24% among 48,000 | AID 1508624; note: potency is the fitted concentration of half-maximal effect; nearly all actives have a fitted effect of over 55% in size
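HEK293 Fluc reporter, 2,500 cells/well, 24 h pre-culture; cpds up to 57.5 uM final, 24 h 37 degrees C; Dual-Glo, 10 min RT; normalized vehicle = 0%, zero RLU = -100%.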
Numbers without * were called inactive; i = inactive; u = inconclusive; x = no result shown; ! = a repeat was not active; [ ] = another dose, or the depositor's remark. Unless noted, calls come from the whole dose curve; as a rule, active = well fitted curve in the direction sought with a large enough effect; inconclusive = small, poorly fitted or top-dose-only effect, or another doubt; inactive = no such curve, though single readings can be large; an effect the other way counts as inactive or inconclusive.

SMILES | GALK inhibitor | DRV1 agonist | PTAP-TSG101 blk | HTT promoter inh | B2AR arrestin ag | HTT-AS promoter
CN[C@H]1[C@@H](O)[C@@H]2O[C@@H]3O[C@H](C)CC(=O)[C@]3(O)O[C@@H]2[C@@H](NC)[C@H]1O | x | x | x | u | x | -93%
COc1ccc(S(=O)(=O)NCc2cccn2Cc2cccc(C)c2)cc1OC | -3% | 24 | i | -18% | i | -14%
C[C@H](NC(=O)c1sccc1OCc1ccc(Cl)cc1)c1ccccc1 | x | x | x | u | x | -46%
O=C(Nc1ccc(SC(F)F)cc1)c1cc(-c2ccc3c(c2)OCCO3)on1 | 0% | -6 | i | 10µM* | i | -64%
CCCCC(=O)N1CCN(c2nc3c(C)c(C)ccc3s2)CC1 | -5% | 69* | i | -19% | i | -12%
CN1C(=O)c2ccccc2Sc2ccc(NC(=O)N3CCN(c4ccc(F)cc4)CC3)cc21 | -2% | -4 | i | 28µM* | i | -77%
CCN(CCCNC(=O)c1cc2cc3ccc(OC)cc3nc2s1)c1ccccc1 | -5% | 96* | i | -15% | i | -16%
COc1cccc(CNS(=O)(=O)c2ccc3[nH]c4c(c3c2)CCCCC4)c1 | 2% | 65* | i | u | i | -30%
COc1cc(C(C)C)c(Oc2cnc(NC(CO)CO)nc2N)cc1I | x | x | x | -11% | x | -13%
CC(C)C1C(=O)Nc2ccc(S(=O)(=O)NCCc3ccc(Cl)cc3)cc21 (stereo not drawn) | 2% | 87* | i | u | i | -30%
CCc1ccc(NC(=O)c2ccc(F)c(S(=O)(=O)N3CCC4(CC3)OCCO4)c2)cc1 | 2% | 0 | i | 16µM* | i | -25%
Nc1c(I)cc(I)c(C(=O)N(CCC(=O)O)c2ccccc2)c1I | x | -21 | x | -5% | x | -24%
COc1cccc(NC(=O)C2CCN(c3nn4cc(-c5ccc(F)cc5)nc4s3)CC2)c1 | 1% | -1 | i | -27% | i | -3%
Cc1ccc(C(=O)Nc2ccccc2)cc1S(=O)(=O)Nc1ccccc1 | 5% | 95* | i | -18% | i | 16%
CCCOc1ccc(C(=O)Nc2cccc(-c3nc4ccccc4[nH]3)c2)cc1 | 6% | 83* | i | 0% | i | -10%
CCc1ccc(Sc2cc(C(=O)NCCCN3CCCC(C)C3)c3ccccc3n2)cc1 (stereo not drawn) | 3% | 88* | i | -15% | i | -21%
Cc1c(CCNC(=O)c2ccco2)sc2nc(-c3ccc(F)cc3)nn12 | -1% | -12 | i | -28% | i | -11%
COc1ccc(OC)c(CNCc2c(C(=O)O)n(Cc3cccc(F)c3)c3cc(OC)ccc23)c1 | -1% | 5 | i | -14% | i | -30%
COc1ccc(-c2nc3ccccc3s2)cc1NC(C)=O | 2% | -3 | i | 63% | i | 1.4µM*
O=C(COc1ccccc1)Nc1ccc2nc(SCCOc3ccccc3)sc2c1 | -11% | -5 | i | 4% | i | -1%
Cc1ccc(NCc2cccn2-c2nnc(N3CCCCCC3)s2)cc1 | -2% | -20 | i | 7.9µM* | i | -62%
COc1ccc(NS(=O)(=O)c2ccc3[nH]c4c(c3c2)CCCC4)cc1OC | 1% | 14 | i | 20µM* | i | -47%
COc1ccc(NC(=O)c2c(NCc3sccc3C)sc3c2CCCCC3)c(OC)c1 | -1% | -2 | i | -24% | i | -13%
Cc1ccc(S(=O)(=O)Nc2nc3ccccc3nc2Nc2ccc3nsnc3c2)cc1 | x | x | x | -22%[25.2 µM] | x | -27%[25.1 µM]
c1cc(OCCN2CCCCC2)cc(-c2n[nH]c3ccc(-c4ncn[nH]4)cc23)c1 | x | x | x | -25% | x | -21%
SMILES | GALK inhibitor | DRV1 agonist | PTAP-TSG101 blk | HTT promoter inh | B2AR arrestin ag | HTT-AS promoter
CCOc1ccc(-c2cc(C(=O)N3CCN(c4ccc(C)cc4)C(C)C3)c3ccccc3n2)cc1 (stereo not drawn) | -1% | -23 | i | 9% | i | 1.8µM*
O=C(NCCc1ccccc1)C(=O)NCC(c1cccnc1)N1CCN(c2ccc(F)cc2)CC1 (stereo not drawn) | -1% | 8 | i | 14µM* | i | -49%
COc1ccc(NC(=O)CN2C(=O)C(C)(C)c3ccccc32)cc1Cl | 2% | 103* | i | u | i | -12%[11.5 µM]
Cc1ccccc1C(=O)N1CCC(c2nc3ccccc3s2)CC1 | 0% | u | i | u | i | -19%
COc1cccc(NS(=O)(=O)c2ccc3[nH]cc(C(=O)NC4CCCCC4)c(=O)c3c2)c1 | -2% | 103* | i | u | i | -48%
CC(Cc1cccc(C(F)(F)F)c1)NCCOC(=O)c1ccccc1 (stereo not drawn) | x | 63* | x | 2% | x | -6%
CCc1ccccc1-n1nnc(-c2nsc(NC(=O)c3ccc(C)c(C)c3)n2)c1C | -2% | 72* | i | u | i | -67%
COc1ccccc1N1CCN(C(CNC(=O)C(=O)NCCc2ccccc2)c2cccnc2)CC1 (stereo not drawn) | u | 36 | i | 7.1µM* | i | -57%
CCOc1cc2ncc(C#N)c(Nc3ccc(F)c(Cl)c3)c2cc1NC(=O)C=CCN(C)C | x | x | x | -6% | x | -30%
CCN(CC)CCCCNc1nc2cc(Cl)c(Cl)cc2nc1-c1ccc(-c2cccs2)s1 | x | x | x | u | x | -24%
Cc1cc(NCc2ccccc2Cl)n2cnnc2n1 | -2% | 10 | i | 18µM* | i | -44%
CCc1nc2ccccc2n1CCCCOc1ccc(C)cc1 | 4% | u | i | u | i | -37%
Cc1ccc(-c2nc3nc(C)cc(Nc4ccccc4O)n3n2)cc1 | 0% | 72* | i | -7% | i | 10%
CC1CCN(S(=O)(=O)c2ccc3c(c2)oc(=O)n3CC(=O)NC(C)c2ccccc2)CC1 (stereo not drawn) | -1% | 31 | i | 14µM* | i | -34%
O=C(Nc1nnc(SCc2cc(=O)c3ccccc3[nH]2)s1)c1ccccc1 | -3% | 33 | i | u | i | -34%
CN(C)Cc1c(C(=O)NCCOc2ccc(C(=O)NO)cc2)oc2ccccc12 | x | x | x | 278% | x | u
CC(C)Oc1ccc(C(=O)N[C@H](CNC(=O)CN(C)C)Cc2ccc(-c3cn4cccc([C@H](C)O)c4n3)cc2)cc1Cl | x | x | x | -19% | x | -32%
O=C(Nc1ccc(C(F)(F)F)cc1)c1cc(S(=O)(=O)NC2CCCCCC2)ccc1F | 1% | 5 | i | 28µM* | i | -75%
CC(=O)NCC(=O)N1[C@H]2CC[C@H]1c1cc(Nc3ncc(C(F)(F)F)c(NC4CCC4)n3)ccc12 | x | x | x | u | x | -39%
COc1ccc2nc(NC(=O)c3nc(S(=O)(=O)Cc4ccc(C)cc4)ncc3Cl)sc2c1 | -2% | 0 | i | -2% | i | -36%
